Source: PubChem
HCMV inh – human cytomegalovirus inhibition; HFF cells, HCMV-luciferase reporter, 72 h; active compounds read low; activity change, negative = inhibition, % at 57.5 µM; actives 4.5% (n = 410,000); AID 1259415; in the data active = activity change below about -60%; inconclusive = no clear call, values can overlap the other calls; inactive = above about -39%; note: % is set by controls: 0 for no effect and ±100 for the full control effect
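Two-dose cell screen: HFF monolayers treated with compounds and infected with luciferase-expressing HCMV at 1 PFU/cell, 72 h at 37C, then lysed for luciferase measurement.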
Sm TGR inh – blocks Schistosoma mansoni thioredoxin glutathione reductase | Q962Y6 | purified TGR, DTNB reduction, TNB absorbance 405 nm | Potency, µM (top dose mostly 114 µM), for the others: top-dose activity change, negative = inhibition, usual class: inhibitors | actives 3% (n = 360,000) | AID 485364; note: potency is the fitted concentration of half-maximal effect; % is set by controls: 0 for no effect and ±100 for the full control effect; nearly all actives have a fitted effect of over 60% in size
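TGR 20 nM + NADPH 100 uM (dispensed conc.), cpd preinc 15 min RT; start with NADPH (500 uM addition) then DTNB (15 mM addition). Kinetic TNB absorbance, 405 nm filter. Four-parameter Hill fit across titration.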
SARS PLpro yeast – SARS-CoV PLP inhibition in yeast; S. cerevisiae expressing SARS-CoV PLpro, growth rescue; Potency, µM (titrated, usually from 32.9 µM), inactives show top-dose activity, positive = growth rescue, actives largely listed as activators; actives 0.19% (n = 330,000); AID 485353; calls by dose curve; note: potency is the fitted concentration of half-maximal effect; 0% is about no effect; nearly all actives have a fitted effect of over 55% in size
HCV inhibitor – inhibitors of hepatitis C virus infection | Huh7.5.1 HCVcc-Cre infection, luciferase reporter, 44 h | Potency, µM (titrated, usually from 41.8 µM), inactives show at the top dose activity change, negative = inhibition, actives largely listed as inhibitors | actives 3.4% (n = 340,000) | AID 651820; note: potency is the fitted concentration of half-maximal effect; % is set by controls: 0 for no effect and ±100 for the full control effect
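After 44 h co-culture of compound, cells and HCVcc-Cre (~0.5 moi), substrate is added for 15 min at room temperature and luciferase measured over 15 sec. Cells were seeded at 1,000/well and pre-cultured 4 h.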
Pf growth 96h – inhibits malaria parasite growth, 96 h | P. falciparum luciferase reporter growth, 96 h | Potency, µM (series often up to 28.7 µM), inactives show at the top dose activity change, negative = inhibition, actives largely listed as inhibitors | actives 6.9% (n = 320,000) | AID 504834; note: potency is the fitted concentration of half-maximal effect; % is set by controls: 0 for no effect and ±100 for the full control effect
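Delayed-death screen, second-generation endpoint: infected erythrocytes, 2% hematocrit, 0.05% parasitemia final; 96 hours at 37 C, 5% CO2; luciferase detection reagent; luminescence decrease equals reduced growth.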
Pf growth 48h – inhibits P. falciparum growth in the first generation, 48 h; Potency, µM (titrated, usually from 28.7 µM), inactives show at the highest dose activity change, negative = inhibition, hits mostly inhibitors; P. falciparum luciferase growth in erythrocytes, 48 h; actives 5.9% (n = 310,000); note: potency is the fitted concentration of half-maximal effect; % is set by controls: 0 for no effect and ±100 for the full control effect
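Firefly luciferase activity from engineered P. falciparum reports growth; inhibitors lower the luminescent signal. Cultures contained 2% hematocrit erythrocytes at 0.1% final parasitemia.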
Starred values were filed as active, the others as inactive; ? = inconclusive; . = not tested or not shown; [ ] = remark or other dose. Only some compounds are listed: those with a hit (about 15% of all), similar ones and a draw of the others. Unless noted, calls come from the whole dose curve; as a rule, active = well fitted curve in the direction sought with a large enough effect; inconclusive = small, poorly fitted or top-dose-only effect, or another doubt; inactive = no such curve, though single readings can be large; an effect the other way counts as inactive or inconclusive.

SMILES	HCMV inh	Sm TGR inh	SARS PLpro yeast	HCV inhibitor	Pf growth 96h	Pf growth 48h
c1cncc(C2SCCCS2)c1	29	.	.	.	.	.
Cc1noc(Cn2c(=O)c3cc4c(cc3n(CC(=O)Nc3cccc(Cl)c3)c2=O)OCO4)n1	6	-11%	.	.	.	.
CCOc1ccc(C(=O)Nc2ccc(S(=O)(=O)Nc3nccc(C)n3)cc2)cc1OCC	-14	3%	4%	10%	8.3µM*	-27%
CCCCn1c(SCC(=O)NCc2ccco2)nc2ccc(N3CCOCC3)cc2c1=O	?	28µM*	-2%	?	1%	15µM*
CCO[C@H]1OC(C(=O)NCc2ccccc2)=C[C@@H](c2ccc3c(c2)OCO3)[C@@H]1CCCO	-68*	1%	1%	-24%	-2%	-9%
CCOc1ccccc1NC(=O)c1ccoc1C	7	-1%	-2%	6.3µM*	.	-8%
O=C(CCCOc1ccc(Br)cc1)Nc1ccc(S(=O)(=O)N2CCOCC2)cc1	-32	2%	-3%	?	8.3µM*	?
COC(=O)CNC(=O)C1CCN(c2nc(C)cc(C)n2)CC1	8	23%	-3%	9%	39%	0%
O=C(C1CCCO1)N1CCN(c2c3c(nc4cc(-c5ccc(F)cc5)nn24)CCC3)CC1 (stereo unspecified)	23	-26%	7%	-27%	?	?
COc1cccc(C(c2sc3nc(-c4ccco4)nn3c2O)N2CCN(C)CC2)c1 (stereo unspecified)	7	10%	.	.	.	.
N=C1N(/N=C/c2ccccc2)C(=Nc2ccccc2)C(=S)N1c1ccccc1	36	-34%	26%	9%	84%	?
Oc1ccc(CNc2ccc(C(F)(F)F)cc2Cl)c2cccnc12	.	1µM*	-2%	.	3.3µM*	1.7µM*
CCOc1ccc(CCNC(=O)C2=C(C)C(=O)OC23CCC(C)CC3)cc1 (stereo unspecified)	-15	-5%	3%	-15%[8.37 µM]	10µM*	-4%
Cc1noc(C)c1COc1ccccc1C(=O)N1CCN(S(=O)(=O)c2cccc(Cl)c2)CC1	4	-3%	1%	-4%	-25%	?
COc1ccc(N2C(=O)[C@@H]3[C@H](C2=O)[C@H]2c4ccccc4C=CN2[C@@H]3C(C)=O)cc1	-33	40µM*	-2%	26%	-10%	-9%
Cc1ccc(S(=O)(=O)N(C)CC(=O)N/N=C/c2ccc(C)o2)cc1	-37	?	1%	2%	2%	-23%
CCOC(=O)c1cc(C#N)c(SC(C)C(=O)NC2CCCCC2)nc1C (stereo unspecified)	-13	-8%	-4%	-3%	41%	2%
C=CCN1C(=O)C(CC(=O)Nc2ccc(OCCC)cc2)N(CCCN2CCN(Cc3ccccc3)CC2)C1=S (stereo unspecified)	1	1%	-4%	10µM*	?	?
CCC[C@H]1[C@H](N(Cc2cccs2)Cc2cccs2)CC[C@@]23CCCN2C(=O)CCC[C@@H]13	18	.	.	.	.	.
CNCCCCOc1ccccc1-c1ccccc1	?	-3%	0%	13µM*	16%	-15%
Clc1cccc(-c2nc(NCc3cccnc3)c3ccccc3n2)c1	-26	1%	-31%	2.8µM*	?	?
CCC(=O)Nc1ccc(-c2ccc(NC(=O)CC)c(OC)c2)cc1OC	?	.	-1%	?	0%	3%
CCOc1ccc2[nH]c(=O)c(CN(CCO)C(c3nnnn3C3CCCCC3)C(C)C)cc2c1 (stereo unspecified)	-13	0%	-5%	16%	-18%[5.75 µM]	3.3µM*
CN(C)C(CNC(=O)c1ccc(Cl)c(S(=O)(=O)N2CCCCCC2)c1)c1ccccc1 (stereo unspecified)	-22	-3%	-2%	6.3µM*	?	5.2µM*
